Bioassay records: PubChem, several laboratories
This is a sample that favours compounds with a hit; in the whole collection about 2.2% have one here.
aSyn UTR inh: 5' untranslated region of α-synuclein, MLPCN primary screen; alpha-synuclein 5'UTR reporter, inhibitor activity; inhibition, % (tested at 7.5 µM); 300,000 compounds, 0.82% hits; in the data active = inhibition above about 60%; inconclusive = no clear call, values can overlap the other calls;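 also: H4 neuroglioblastoma cells stably carrying SNCA 5'UTR luciferase fusion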
Ba/F3 V617F tox: lowers viability of Ba/F3 cells expressing EpoR and JAK2V617F. ATP luminescence. inhibition, % at 5.6 µM. 220,000 compounds, 1.1% hits. AID 1446;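 active = inhibition above the campaign mean plus 3 SD over all tested compounds, cut at about 24% in these data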;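 also: cytokine-independent growth of Ba/F3 cells driven by EpoR plus mutant JAK2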
BaF3 parental: counter-screen for JAK2V617F inhibitors: parental Ba/F3 viability inhibitors | inhibition, % at 5.6 µM | 220,000 compounds, 1.1% hits | CellTiter-Glo ATP luminescence | AID 1486;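 active = inhibition above a per-campaign cutoff, the mean inhibition of all tested compounds plus 3 SD, cut at about 27% in these data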
KLF5 inh: suppresses KLF5 promoter-driven expression. DLD-1 KLF5 promoter-luciferase reporter, luminescence. inhibition, % at 5 µM. 290,000 compounds, 0.23% hits. AID 1700;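 active = inhibition above a per-plate limit of that plate's mean compound inhibition plus 3 SD, cut at about 60% in these data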;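 also: higher means less KLF5 promoter-driven luciferase light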
APP transl inh: APP translation inhibition. SH-SY5Y APP 5'UTR-luciferase reporter, luminescence. 190,000 compounds, 0.82% hits. inhibition, % at 2 µM. AID 1285;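 active = inhibition above a set limit, derived from the sample mean plus 3 SD, cut at about 45% in these data; inconclusive = one replicate passes the limit while the other fails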
IEC-6 tox-1: IEC-6 cytotoxicity, counter-screen for KLF5 inhibitors. luminescence viability. inhibition, % at 5 µM. 290,000 compounds, 0.78% hits
KLF5 confirm: confirmation of KLF5 inhibitors; shares compounds with KLF5 inh; DLD-1 KLF5 promoter firefly luciferase reporter, luminescence; inhibition, % at 4 µM; 610 compounds, 79% hits; AID 1834;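 active = inhibition above a set limit taken from the earlier primary screen, cut at about 63% in these data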
IEC-6 tox-2: rat IEC-6 cytotoxicity, KLF5 inhibitor counter-screen; shares compounds with KLF5 inh; 610 compounds, 56% hits; inhibition, % at 4 µM; IEC-6 rat intestinal cells, viability luminescence; in the data active = inhibition above about 23%;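 also: cells exposed to compounds for 48 hours before viability read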
IEC-6 tox confirm: IEC-6 cytotoxicity, confirmation assay; 1,900 compounds, 63% hits; shares compounds with IEC-6 tox-1; inhibition, % at 5 µM; AID 1907; IEC-6 rat intestinal epithelial viability, luminescence
Numbers stand for hits; 0 = inactive; ? = inconclusive; - = no result given. Rule as the data show it, unless noted: active = inhibition above about 22%; inactive = the rest.

SMILES | aSyn UTR inh | Ba/F3 V617F tox | BaF3 parental | KLF5 inh | APP transl inh | IEC-6 tox-1 | KLF5 confirm | IEC-6 tox-2 | IEC-6 tox confirm
CC(c1ccccc1)n1c(CCCO)nc2ccccc21 (configuration not stated) | 0 | - | - | 0 | - | 0 | - | - | -
COc1cc(C(=O)N/N=C/c2sccc2C)cc(OC)c1OC | 114.1 | 80.4 | 84.5 | 70.2 | 91.9 | 88.6 | 85.8 | 63.0 | 65.1
CCn1c2ccccc2c2cc(Nc3cc(C)nc4ncnn34)ccc21 | 81.7 | 83.8 | 85.8 | 75.5 | 95.9 | 93.6 | 81.8 | 71.6 | 72.0
CCN(CC)c1ccc(NC(=O)c2cc(OC)cc(OC)c2)c(C)c1 | 0 | 78 | 78 | 75 | 92 | 78 | 79 | 60 | 60
Cc1ccccc1NC(=S)N(CCc1c(C)[nH]c2ccc(F)cc12)Cc1cccnc1 | 0 | 0 | 0 | 0 | 0 | 0 | - | - | -
O=c1[nH]c2ccccc2nc1-c1ccccc1 | 0 | 0 | 0 | 0 | - | 0 | - | - | -
Cc1nn(-c2ccccc2)c(C)c1/C=N/NC(=O)c1cc(-c2cccs2)[nH]n1 | 0 | 71.0 | 73.5 | 82.3 | 92.7 | 71.7 | 77.4 | 68.6 | -
COc1ccc(OC)c(C(=O)Cn2nnc(-c3ccc(N4CCOCC4)cc3)n2)c1 | 0 | 0 | 0 | 0 | - | 0 | - | - | -
CCOCCOC(=O)c1[nH]c2c(c1C)C(=O)CC(c1ccccc1)C2 (configuration not stated) | 0 | - | - | 78 | - | 91 | 87 | 66 | 76
O=C1C(Nc2ccc(O)cc2)=C/C(=N/S(=O)(=O)c2cccs2)c2ccccc21 | 113.8 | 87.5 | 101.2 | 67.0 | 53.7 | 102.5 | 113.8 | 101.6 | 102.6
COc1ccccc1CCNC(=O)CN1C(=O)c2ccccc2S1(=O)=O | 0 | - | - | - | - | - | - | - | -
Cc1cccc(N(C)S(=O)(=O)c2ccc(-c3cc(C)no3)s2)c1 | 87.9 | - | - | 74.5 | - | 77.5 | 74.3 | 55.1 | 53.4
CCCCCCCCC[n+]1cccc2c3ccccc3ccc21 | 69.2 | 101.0 | 92.4 | 74.7 | 0 | 60.4 | 71.4 | 39.5 | 71.9
COc1ccc(C2Oc3ccccc3C3=C2C(c2cccs2)n2ncnc2N3)cc1 (configuration not stated) | 0 | 0 | 0 | 0 | 0 | 0 | - | - | -
COC(=O)C1=C(C)NC(C)=C(C(=O)OC)C1c1ccc2ccccc2n1 | 0 | 0 | 0 | 0 | - | 0 | - | - | -
CCOc1cc(C#N)c(NC(=O)c2cccnc2)cc1OCC | 0 | 84 | 77 | 73 | 89 | 82 | 79 | 50 | 56
CCCCCOC(=O)c1[nH]c2c(c1C)C(=O)CC(c1ccco1)C2 (configuration not stated) | 0 | 95 | 95 | 79 | 95 | 94 | 88 | 77 | 79
O=C(CCc1nnc(CCCCc2ccccc2)o1)N1CCC(N2CCCC2)CC1 | 0 | 0 | 0 | 0 | 0 | 0 | - | - | -
CCN(CC)c1ccc(-c2nn3c(-c4ccccc4OC)nnc3s2)cc1 | 82.5 | 93.3 | 87.1 | 79.9 | 93.9 | 92.9 | 91.3 | 72.0 | 77.3
CCc1ccc(S(=O)(=O)/N=C2\C=C(Nc3ccc(O)cc3)C(=O)c3ccccc32)cc1 | 101.4 | - | - | 95.7 | - | 101.6 | 69.2 | 59.8 | 66.7
CC(=O)NC(c1cccc([N+](=O)[O-])c1)c1ccc2cccnc2c1O (configuration not stated) | 123 | - | - | 62 | - | 94 | 96 | 80 | 77
CCOc1ccc(C(=O)Nc2cccc(-c3nc4ccccc4[nH]3)c2C)cc1[N+](=O)[O-] | 0 | 0 | 0 | 0 | 0 | 0 | - | - | -
Cc1ccc(S(=O)(=O)c2ccccc2)cc1S | 0 | 0 | 0 | 0 | 0 | 0 | - | - | -
CC(=O)c1cccc(Nc2c3c(nc4ccccc24)CCC3)c1 | 75.5 | - | - | 64.8 | - | 75.3 | 102.0 | 51.0 | 51.0
C=CCOC(=O)C1=C(C)NC(SCC(N)=O)=C(C#N)C1c1ccc(C)cc1 (configuration not stated) | 0 | 0 | 0 | 0 | - | 0 | - | - | -
SMILES | aSyn UTR inh | Ba/F3 V617F tox | BaF3 parental | KLF5 inh | APP transl inh | IEC-6 tox-1 | KLF5 confirm | IEC-6 tox-2 | IEC-6 tox confirm
COCCn1c(C)cc(C2=NNC(=Nc3ccccc3F)SC2)c1C | 91.4 | 0 | 0 | 88.6 | 52.4 | 0 | 0 | 0 | -
Cn1c2c(c(=O)n(C)c1=O)C(C(F)(F)F)(C(F)(F)F)N=C(c1ccc(Cl)cc1)N2 | 99 | 95 | 86 | 81 | 51 | 37 | 84 | 57 | 92
CCn1c2ccccc2c2cc(NC(=O)c3cc(OC)c(OC)c(OC)c3)ccc21 | 0 | 87.2 | 85.8 | 82.8 | 0 | 91.7 | 88.5 | 86.0 | 88.8
O=C(CSc1nnc(-c2cccs2)n1-c1cccc(Cl)c1)c1cccc2c1OCCO2 | 0 | 0 | 0 | 0 | 0 | 0 | - | - | -
Cc1ccc(Cn2c(/C=C/c3ccco3)nc3ccccc32)cc1 | 0 | 0 | 0 | 0 | 0 | 0 | - | - | -
CCOc1ccc2nc(NC3=NCN(CC4CCCO4)CN3)nc(C)c2c1 (configuration not stated) | - | 0 | 0 | 0 | 0 | 0 | - | - | -
O=[N+]([O-])c1ccc(/C=C2\CCC(C3=CCCC3)=C2N2CCOCC2)cc1 | 0 | 0 | 0 | 0 | 0 | 0 | - | - | -
Cc1ccc2c(c1)C(=O)C(=O)N2CCCOc1ccccc1 | 0 | 0 | 0 | 0 | 0 | 0 | - | - | -
COCCOC(=O)c1[nH]c2c(c1C)C(=O)CC(c1cccs1)C2 (configuration not stated) | 64 | 74 | 75 | 71 | 85 | 79 | 73 | 59 | 55
COC1CCCN(Cc2cn(C)nc2-c2ccc(Oc3ccccc3)cc2)C1 (configuration not stated) | 0 | 0 | 0 | 0 | 0 | 0 | - | - | -
CCCSc1ccc2nc(NC(=O)OC)[nH]c2c1 | 0 | 78.0 | 75.8 | 76.3 | 92.2 | 80.3 | 0 | 60.9 | 55.7
CC(C)/C=C1\CC/C(=C\c2cccnc2)C1=O | 0 | 0 | 0 | 0 | 0 | 0 | - | - | -
CC(=O)NC(c1ccc(C)cc1)c1cc(Cl)c2cccnc2c1O (configuration not stated) | ? | - | - | 64 | - | 94 | 83 | 69 | 69
Cc1ccc(S(=O)(=O)N2c3ccccc3OCC2c2ccccc2)cc1 (configuration not stated) | 0 | 0 | 0 | 0 | 0 | 0 | - | - | -
O=C(Nc1ccc(Cl)cn1)c1cccc2c(Br)cccc12 | 0 | - | - | 62.4 | - | 82.4 | 0 | 0 | 0
NS(=O)(=O)c1ccc(N=Nc2ccc(O)c3ncccc23)cc1 | 64 | - | - | 80 | - | 46 | 74 | 0 | 0
CCOc1ccc(C2=Nn3c(nnc3-c3ccccc3OC)SC2)cc1 | 108.9 | 96.0 | 93.1 | 82.5 | 94.9 | 95.5 | 94.2 | 84.1 | 82.9
